Test results from PubChem BioAssay AID463082 (The Scripps Research Institute Molecular Screening Center, 2010).
About 4,900 (1.5%) of roughly 330,000 compounds were called active.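 The calls were made as follows: active = inhibition above the mean inhibition across the screen plus 3 SD (cut at about 25% in these data); inactive = the rest.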 The list comes from a sample in which actives are over-represented; it also holds similar structures and randomly drawn compounds.

Target: Platelet-activating factor acetylhydrolase (Homo sapiens) (UniProt Q13093)
Sequence (Q13093 whole entry, looked up): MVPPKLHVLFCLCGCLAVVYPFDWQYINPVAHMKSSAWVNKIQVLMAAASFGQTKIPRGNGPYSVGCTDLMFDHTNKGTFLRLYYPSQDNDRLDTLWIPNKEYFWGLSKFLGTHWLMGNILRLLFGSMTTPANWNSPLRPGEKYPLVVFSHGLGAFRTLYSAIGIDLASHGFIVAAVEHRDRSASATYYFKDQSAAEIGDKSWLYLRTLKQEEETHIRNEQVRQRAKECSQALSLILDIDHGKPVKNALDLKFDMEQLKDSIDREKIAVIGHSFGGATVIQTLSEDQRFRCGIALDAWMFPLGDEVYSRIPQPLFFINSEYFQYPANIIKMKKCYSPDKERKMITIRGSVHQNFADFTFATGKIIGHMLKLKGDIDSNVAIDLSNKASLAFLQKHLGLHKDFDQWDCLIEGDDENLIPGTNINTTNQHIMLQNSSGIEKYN
Experiment: pPAFAH enzyme inhibitors, primary screen, biochemical, fluorescence polarization, human (AID 463082);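 also: inhibitors block binding of the rhodamine activity-based probe so polarization drops; 0% = enzyme with DMSO and 100% = wells lacking pPAFAH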
Conditions: recombinant pPAFAH, FP-rhodamine probe fluorescence polarization; at 3.39 µM; hits give high values

inhibition, inactive:
CC(=O)N1CCN(C(=O)c2cccc(S(=O)(=O)Nc3ccc(C)cc3)c2)CC1 19.9%, COC(=O)c1c(NC(C)=O)sc(C(=O)Nc2ccccc2OC)c1C -5.75%, O=[N+]([O-])c1cc(S(=O)(=O)CCCN2CCOCC2)ccc1F 0.16%, C[C@H](NC(=O)c1ccccc1Cl)C(=O)OCCOc1cccc(Cl)c1 0.09%, COc1ccc(Cn2nnc3c(=O)[nH]c(C4CCN(C(=O)c5ccccc5Cl)CC4)nc32)cc1 9.22%, NCCN1CCN2C(=O)CN(C(=O)c3ccccc3)CC12 (configuration not stated) 0.84%, CSc1ccc(CNC(=O)c2ccc(NC(=O)C3=CSCCO3)cc2)cc1 -5.55%, CC(=O)Nc1ccc(S(=O)(=O)NC(C)C(=O)OCC(=O)NC2CCCC2)cc1 (configuration not stated) -1.59%, COc1ccccc1OCCC(=O)OCC(=O)NC(=O)NC(C)(C)C 2.65%, COc1ccc(OCC(=O)NCCc2ccc(S(N)(=O)=O)cc2)cc1 -2.47%, Cn1cccc1/C=N/NC(=O)c1ccc(OC(F)(F)C(F)F)cc1 6.18%, CCOC(=O)[C@H]1[C@H]2COc3ccc(C)cc3[C@@H]2N2C(=O)CN(Cc3ccc(F)cc3)C(=O)[C@@]12C -0.02%, COc1ccc(Cl)cc1NC(=O)COC(=O)C(CC(C)C)N1C(=O)C2CC=CCC2C1=O (configuration not stated) -2.85%, N#Cc1ccccc1S(=O)(=O)N1CCN(C(=O)c2cc(-c3ccccc3)nn2-c2ccccc2)CC1 0.65%, Cc1ccsc1/C=N/Nc1ccc(Cl)nn1 8.65%, COC(=O)[C@@]12CCCN1[C@H](c1ccc(-c3ccc(F)cc3)c(OC)c1)[C@H]1C(=O)N(C)C(=O)[C@H]12 -3.21%, Cc1ccc(/C=N/NC(=S)Nc2cccc(S(=O)(=O)N(C)C)c2)o1 6.2%, CCCN1CC=C2C(C#N)=C(N)C(C#N)(C#N)C(c3cc(OC)ccc3OC)C2C1 (configuration not stated) 0.59%, Cc1cc2nc(C(F)(F)F)cc(-c3cccs3)n2n1 -3.12%, CCOC(=O)c1c(N=CN(C)C)c(C#N)c2n1CCCC2 -0.32%, O=C(CN1C(=O)NC2(CCCC2)C1=O)Nc1cc(C(F)(F)F)ccc1N1CCOCC1 6.53%, O=C(Nc1nnc(SCc2ccccc2Cl)s1)c1cccc([N+](=O)[O-])c1 22.8%, c1ccc(C2CCC(N3CCC(N4CCCCC4)CC3)CC2)cc1 (configuration not stated) 4.58%, Cc1ccc(NC(=O)CSc2nc(CSc3ccc(C)cc3)cc(=O)[nH]2)cc1 17.3%, COc1ccc(/C=N/NC(=O)c2ccc3c(c2)OCCO3)c(OC)c1 11.5%, Cc1ccccc1C(=O)Nc1cccc(-c2nnc(SCC(=O)O)n2C)c1 -1.6%, COc1ccccc1NC(=O)Nc1nnc(Cc2ccc(F)cc2)s1 1.88%, CCS(=O)(=O)c1ccc(-c2cccc(NC(=O)c3ccc(Br)o3)c2)nn1 -0.56%, CCCCN1C(=O)CCC(C(=O)O)C1c1ccc(OC)cc1 (configuration not stated) 2.74%, O=C(Nc1ccccc1C(=O)N1CCOCC1)c1ccc(CSc2ccccc2)cc1 4.67%, CC(C)C(C)(C#N)NC(=O)CSc1nc2scc(-c3ccccc3)c2c(=O)[nH]1 (configuration not stated) 11.1%, Cc1cc(S(=O)(=O)NC2CCCCC2)ccc1OCC(=O)NCc1cccnc1 8.28%, CCCCNS(=O)(=O)c1ccc2nc(SCC(=O)Nc3cc(C)cc(C)c3)[nH]c2c1 -1.99%, CC(C)N(C(=O)[C@H]1C[C@H](CC(=O)NC(C)(C)C)C(=O)N2CCc3c([nH]c4ccc(Cl)cc34)[C@]12C)C(C)C 3.29%, COc1cc(NC(=O)CCS(=O)(=O)c2ccc3c(c2)oc(=O)n3C)cc(OC)c1 3.91%, Cc1ccc(S(=O)(=O)NCc2cn3ccsc3n2)c(C)c1 3.63%, COc1ccc(C(CNC(=O)c2cccc(S(=O)(=O)Nc3ccccc3Cl)c2)N2CCOCC2)cc1 (configuration not stated) -3.75%, COc1ccc(S(=O)(=O)NCC(c2ccco2)N2CCOCC2)cc1 (configuration not stated) -0.61%

inhibition, active:
CCC(C)Cn1c(O)cc2nn(-c3nc4ccccc4s3)c(=O)c-2c1C (configuration not stated) 49.8%, O=C(NCc1ccccc1CN1CCCC1)c1cccc(S(=O)(=O)Nc2ccc(F)cc2)c1 31.6%, CCC(=O)Nc1sc(C(=O)Nc2ccccc2)c(C)c1C(=O)OC 50.5%, COC(=O)c1ccc(C(NC(=O)OCc2ccccc2)/C(C)=C/[C@@H](C)C(=O)NCc2ccc(OC)c(OC)c2)cc1 (some centres not stated) 40.4%, Cc1ccc(C)c(NS(=O)(=O)c2ccc(OCC(=O)NCc3cccnc3)cc2)c1 26.4%, CCC(=C/c1sc2ccc3ccccc3c2[n+]1C)/C=C1\Sc2ccc3ccccc3c2N1C 32.4%, Cc1cc(/C=N/NC(=O)CC2(C)OCCO2)c(C)n1-c1ccc(Cl)c(Cl)c1 27.6%, CCN1C(=O)/C(=C2/Sc3ccccc3N2CCCS(=O)(=O)O)SC1=S 28.1%, O=C(Nc1ccc(Cl)cc1)C1c2cccc[n+]2CC(=O)N1Cc1ccc2c(c1)OCO2 (configuration not stated) 25.9%
